Screens from PubChem BioAssay.
Hits are enriched below; roughly 2.8% of the tested compounds scored in any of these assays.
KDM5B inh = KDM5B demethylase inhibition | Potency, µM (series often up to 57.7 µM), actives largely listed as inhibitors | KDM5B demethylase, FDH-coupled NADH fluorescence (FDH is formaldehyde dehydrogenase) | AID 1347165 | hit rate 2.6% among 220,000; note: potency is the fitted concentration of half-maximal effect; 0% is about no effect; nearly all actives have a fitted effect of over 70% in size
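qHTS format, multiple compound concentrations. Buffer 50 mM HEPES pH 7.5/0.01% Tween-20; 200 nM KDM5BΔAP final; 10 min compound preincubation; substrate-mix levels 12.5 µM peptide, 25 µM α-KG, 0.25 mM NAD⁺; 30 min RT; ΔRFU.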
IP6K1 inhibitor = inhibitors of human IP6K1. Q92551. IP6K1 kinase, ADP-Glo luminescence, 2 h; active compounds read low. activity change, % (series mostly up to about 58 µM). hit rate 0.81% among 140,000. AID 1645851; in the data active = activity change below about -25%; note: % is set by controls: 0 for no effect and ±100 for the full control effect
Target sequence (Q92551 whole entry, looked up): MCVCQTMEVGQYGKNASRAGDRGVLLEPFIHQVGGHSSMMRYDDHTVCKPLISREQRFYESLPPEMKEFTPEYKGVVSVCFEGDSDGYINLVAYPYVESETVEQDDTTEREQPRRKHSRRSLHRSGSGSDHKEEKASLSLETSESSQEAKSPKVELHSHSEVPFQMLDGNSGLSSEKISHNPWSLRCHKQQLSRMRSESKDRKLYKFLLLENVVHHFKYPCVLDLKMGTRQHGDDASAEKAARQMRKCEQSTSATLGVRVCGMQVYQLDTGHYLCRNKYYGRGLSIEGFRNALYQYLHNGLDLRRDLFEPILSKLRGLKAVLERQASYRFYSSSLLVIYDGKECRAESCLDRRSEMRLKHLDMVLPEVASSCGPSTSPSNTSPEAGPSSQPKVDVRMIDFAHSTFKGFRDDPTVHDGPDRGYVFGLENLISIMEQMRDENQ
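ADP-Glo luminescence measures ADP made by human IP6K1 during a 2 h RT reaction with ATP/IP6 (mix at 1.3 mM/130 uM); top library doses 57.5 and 19.1 uM final.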
SNCA expr inh = reduces expression of the alpha-synuclein gene | Potency, µM (highest dose often 57.2 µM), without a hit: top-dose activity change, negative = inhibition, usual class: inhibitors | hit rate 0.17% among 140,000 | AID 1671194 | HEK-293 SNCA-luciferase knock-in, luminescence, 24 h;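 note: potency is the fitted concentration of half-maximal effect; plate controls were DMSO cells for no effect and cell-free wells for full effect; nearly all actives have a fitted effect of over 45% in size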
HEK293 viab = reduces viability of HEK-293 SNCA reporter cells; HEK-293-SNCA-luc viability, GF-AFC fluorescence, 24 h; hit rate 0.12% among 150,000; Potency, µM (top dose mostly 57.1 µM), for the others: top-dose activity change, negative = cytotoxicity, most hits filed as cytotoxic;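 note: potency is the fitted concentration of half-maximal effect; 0% = DMSO-treated cells and -100% = medium-only wells without cells; nearly all actives have a fitted effect of over 30% in size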
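Cytotoxicity counterscreen: after 24 h compound treatment of genome-edited SNCA-luciferase HEK-293 cells, live-cell protease substrate GF-AFC read by fluorescence after 30 min; activity scaled between DMSO (0%) and medium-only (-100%), curves Hill-fitted.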
IP6K1 inh cnf = human IP6K1 inhibition, confirmatory; Potency, µM (top dose mostly 49 µM), for the others: top-dose activity change, negative = inhibition, most hits filed as inhibitors; recombinant IP6K1 kinase, ADP-Glo luminescence, 2 h; hit rate 13% among 1,200; shares compounds with IP6K1 inhibitor; note: potency is the fitted concentration of half-maximal effect; % is set by controls: 0 for no effect and ±100 for the full control effect; nearly all actives have a fitted effect of over 65% in size
Numbers without * were called inactive; i = inactive; ? = inconclusive; / = no result given; ! = not active in a repeat; [ ] = remark or other dose. Unless noted, calls come from the whole dose curve; as a rule, active = well fitted curve in the direction sought with a large enough effect; inconclusive = small, poorly fitted or top-dose-only effect, or another doubt; inactive = no such curve, though single readings can be large; an effect the other way counts as inactive or inconclusive.

SMILES	KDM5B inh	IP6K1 inhibitor	SNCA expr inh	HEK293 viab	IP6K1 inh cnf
COc1cccc(CNC(=O)Nc2cc(C(=O)NCc3cccc(F)c3)ccc2N2CCCC2)c1	?	-26*	7%	?	2%
Cc1cn2nc(-c3nc(C4CCCN(C(=O)Cc5ccsc5)C4)no3)cc2c(=O)[nH]1 (stereo unspecified)	i	5	0%	-4%	/
CN(Cc1ccc2nsnc2c1)Cc1cc2n(n1)CCCNC2	?	-25*	4%	0%	-7%
NC(=O)Cc1c[nH]c2ncc(-c3ccc(F)cc3)cc12	35µM*	-29*	10%[87.6 µM]	6%[87.6 µM]	?
Brc1ccc2nc(SCCOc3ccccc3)[nH]c2c1	i	-32*	78%	9%	?
Cc1cc(C)c(-c2cc(C(=O)Nc3ccc(C)c(C)c3)[nH]n2)c(O)c1	i	/	/	/	/
COc1ccc(NC(=O)C2CCC(CNS(=O)(=O)c3csc(C(N)=O)c3)CC2)cc1 (stereo unspecified)	i	-39*	-17%	8%	?
Cc1noc(-c2cn(C3CCN(C(=O)Cc4ccc(F)cc4)CC3)nn2)n1	i	13	-16%	0%	/
O=C(NC1CC1)C1CCN(c2nc3ncccc3o2)CC1	/	10	17%[87.6 µM]	1%[87.6 µM]	/
CCCCN1CCN(C(=O)CCc2cc3ccc(C)cc3[nH]c2=O)CC1	i	19	2%	12%	/
COc1ccc(OC)c(NC(=O)Cn2c(N3CCCCC3)nc(C)c(C)c2=O)c1	?	22	14%	3%	/
Cc1ccc(-n2[nH]c(C)c(N=Nc3cccc(-c4cccc(C(=O)O)c4)c3O)c2=O)cc1C	/	-91*	-1%	-18%	?
Cc1ccc(NC(=O)CSCc2cnn(-c3ccccc3)c2-n2cccc2)c(C)c1	i	-28*	-28%	-4%	2%
O=C(NCCCN1CCCCCC1)c1ccc2c(c1)sc1nc(-c3ccccc3)cn12	?	-50*	-35%	?	?
O=C(O)Cn1nnc(-c2ccc(OCc3cccc(C(F)(F)F)c3)cc2)n1	?	-30*	6%	1%	?
C[C@@H]1CN(C(=O)c2cnc3c(O)cccn3c2=O)CC[C@@]1(O)C1CCC1	32µM*	-28*	18%	17%	-11%
Cc1ccc(-n2nc3c(=O)n(CCCC(=O)NCCc4ccccc4)nc(C)c3c2C)cc1	i	10	22%	5%	/
O=C(O)Cn1nc(C2CC2)nc1CCc1nc2ccccc2s1	i	6	14%	13%	/
CN(Cc1ccc(C(=O)NCC(F)(F)F)cc1)C(=O)Nc1ccccc1	i	/	/	/	/
COC(=O)[C@@H]1Cc2c([nH]c3ccccc23)[C@H]2C[C@@H](NCc3cccs3)C[C@@H](c3ccccc3F)N21	?	-14	-11%	2%	/
O=S(=O)(c1ccccc1)c1nc(-c2cccs2)oc1N1CCCCC1	?	-36*	-13%	3%	-16%
Fc1ccc(-c2ccnc3nc(C4CCCO4)nn23)cc1 (stereo unspecified)	?	9	-3%	5%	/
Cc1ccc(NC(=O)Cn2nc(C(=O)O)c3ccccc3c2=O)c(Br)c1	i	/	/	/	/
C=C(C)C[C@H]1CC=C[C@H](CC(=C)C)N1	i	/	/	/	/
CCc1noc(Cc2c(C)nn(-c3ccccc3)c2C)n1	i	-28*	29%	0%	-15%
SMILES	KDM5B inh	IP6K1 inhibitor	SNCA expr inh	HEK293 viab	IP6K1 inh cnf
Cc1noc(-c2ccc(OC3CN(S(=O)(=O)c4c(C)noc4C)C3)cc2)n1	i	3	-20%	-13%	/
CC1CN(C(=O)CCC(=O)NCc2ccc(F)cc2)c2cc(Cl)ccc2O1 (stereo unspecified)	i	-25*	25%	-4%	-7%
CCOc1cc(C(=O)Nc2ccc(-c3nc4ncccc4o3)cc2C)cc(OCC)c1OCC	i	-26*	-20%	5%	9%
CC(=O)NCCNC(=O)[C@@H]1Cc2cn(Cc3c(C)noc3C)c3cccc(c23)[C@H](CC(C)C)N1	i	-4	1%	2%	/
COc1cc(C(C)C)c(Oc2cnc(N)nc2N)cc1I	/	-29*	/	2%	?
O=C(NCCOc1ccc2ccccc2c1)c1n[nH]c(=O)c2ccccc12	i	/	/	/	/
CC(=O)N1CCN(C(=O)Cc2ccc(Nc3ncc(F)c(Nc4ccc(C(=O)Nc5ccccc5Cl)cc4)n3)cc2)CC1	/	-30*	/	?	?
